Results on seven compounds are retold here after PubChem BioAssay (NCI).

About 79,000 compounds went through this panel and 15% of them were active in at least one assay; those are over-represented in the sample as a whole. Values without a mark were called inactive. Activity calls are given as the source filed them. Rule as the data show it: active = growth inhibition above about 70%; inactive = the rest.

Test [1] is described as follows: NCI Yeast Anticancer Drug Screen. Data for the rad50 strain (AID 155).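 Also: 0% = growth of vehicle-only cultures of the same strain.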 Conditions: S. cerevisiae rad50 strain growth inhibition, active compounds read high. Summed up: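 Vehicle-treated cultures provide the reference for the growth inhibition reported for compound-exposed, repair-deficient yeast.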
Test [2] is described as follows: NCI Yeast Anticancer Drug Screen. Data for the mec2-1 strain (AID 157). Conditions: S. cerevisiae mec2-1 strain, active compounds read high. Summed up: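 Mutant yeast (mec2-1) grown with compound; growth inhibition relative to vehicle control reported.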
Test [3] in a line: NCI Yeast Anticancer Drug Screen. Data for the sgs1 mgt1 strain (AID 161).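 Also: 0% = growth of cultures given vehicle only.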 Particulars: S. cerevisiae sgs1 mgt1 strain, active compounds read high. Summed up:
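Yeast cells carrying a defined DNA-repair defect were exposed to test compounds. Growth inhibition was measured relative to vehicle-treated controls.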

The nature of test [4]: NCI Yeast Anticancer Drug Screen. Data for the cln2 rad14 strain (AID 165).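 Also: 0% = growth equal to vehicle treated cultures.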 Particulars: S. cerevisiae cln2 rad14 strain, active compounds read high. Summed up:
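Readout is yeast growth inhibition versus vehicle-treated controls, using a strain with cln2 and rad14 alterations exposed to compound.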

Test [5] is described as follows: NCI Yeast Anticancer Drug Screen. Data for the bub3 strain (AID 167). Conditions: S. cerevisiae bub3 mutant strain, active compounds read high. Put shortly: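 Mutant yeast screening strain plus compound; vehicle-treated cultures serve as the 0% inhibition reference.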
The nature of test [6]: NCI Yeast Anticancer Drug Screen. Data for the mlh1 rad18 strain (AID 175). Particulars: S. cerevisiae mlh1 rad18 strain growth inhibition, active compounds read high. Put shortly: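 Genetically defined yeast (DNA repair-deficient) exposed to compounds; growth inhibition determined relative to vehicle.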
Setting [7] is: at 5.0 µM (retest, dose inferred, filed as 0.5).
Where [8] appears, read: at 50.0 µM (retest, dose inferred, filed as 5.0).

On to `CC1=CCC2(C)C3CCC4(C)C(O)CCC4C3CCC2(C)C1` (stereo unspecified), for which the growth inhibition in test [1] (setting [7]) is -17%; in test [1] (setting [8]) it was 90% (active); in test [1] (at 50.0 µM), 70.8% (active); in test [2] (setting [7]), -17%; in test [2] (setting [8]) it was 95% (active); in test [2] (at 50.0 µM) it was 11.9%. For the same compound, the growth inhibition is -6% in test [3] (setting [7]); 97% (active) in test [3] (setting [8]); 63.8% in test [3] (at 50.0 µM); -6% in test [4] (setting [7]); 83% (active) in test [4] (setting [8]); 9.1% in test [4] (at 50.0 µM). The growth inhibition was -25% in test [5] (setting [7]); 94% (active) in test [5] (setting [8]); 39.5% in test [5] (at 50.0 µM); -10% in test [6] (setting [7]); 96% (active) in test [6] (setting [8]); 58.6% in test [6] (at 50.0 µM).

Consider `O=C([O][Hg][CH2]C1CC(O)CC([CH2][Hg][O]C(=O)c2ccccc2)O1)c1ccccc1` (stereo unspecified), for which the growth inhibition in test [1] (setting [7]) is 98% (active); in test [1] (setting [8]) it was 98% (active); in test [1] (at 50.0 µM) it was 99% (active); in test [2] (setting [7]), 98% (active); in test [2] (setting [8]), 99% (active); in test [2] (at 50.0 µM), 99.2% (active). The growth inhibition in test [3] (setting [7]) was 99% (active); in test [3] (setting [8]), 99% (active); in test [3] (at 50.0 µM), 99.3% (active); in test [4] (setting [7]), 96% (active); in test [4] (setting [8]), 97% (active); in test [4] (at 50.0 µM), 97.4% (active). In addition, the growth inhibition was 97% (active) in test [5] (setting [7]); 99% (active) in test [5] (setting [8]); 98.5% (active) in test [5] (at 50.0 µM); 99% (active) in test [6] (setting [7]); 99% (active) in test [6] (setting [8]); 98.6% (active) in test [6] (at 50.0 µM).

Turning to `N#C[SH2+].N#C[SH2+].N#C[SH2+].N#C[SH2+].[Cu+2].c1ccc(C[P+](c2ccccc2)(c2ccccc2)c2ccccc2)cc1`, the growth inhibition in test [1] (setting [7]) is 14%; in test [1] (setting [8]), 87% (active); in test [1] (at 50.0 µM), 96.8% (active); in test [2] (setting [7]), 5%; in test [2] (setting [8]), 95% (active); in test [2] (at 50.0 µM) it was 97.8% (active). The growth inhibition in test [3] (setting [7]) is 21%; in test [3] (setting [8]), 91% (active); in test [3] (at 50.0 µM), 97.9% (active); in test [4] (setting [7]) it was -8%; in test [4] (setting [8]), 82% (active); in test [4] (at 50.0 µM), 90.7% (active). For the same compound, the growth inhibition in test [5] (setting [7]) was 5%; in test [5] (setting [8]), 90% (active); in test [5] (at 50.0 µM), 92.9% (active); in test [6] (setting [7]), 45%; in test [6] (setting [8]), 97% (active); in test [6] (at 50.0 µM) it was 97.2% (active).

Regarding `CCOC(=O)/C(=C\c1ccc(C(=O)OC)cc1)[Se]c1ccccc1`, the growth inhibition in test [1] (setting [7]) was 13%; in test [1] (setting [8]), 54%; in test [1] (at 50.0 µM) it was 74% (active); in test [2] (setting [7]) it was 6%; in test [2] (setting [8]), 26%; in test [2] (at 50.0 µM), 40.8%. For the same compound, the growth inhibition in test [3] (setting [7]) was -3%; in test [3] (setting [8]), 53%; in test [3] (at 50.0 µM), 64.3%; in test [4] (setting [7]), 3%; in test [4] (setting [8]) it was 44%; in test [4] (at 50.0 µM), 51.7%. Besides, the growth inhibition in test [5] (setting [7]) was 18%; in test [5] (setting [8]) it was 53%; in test [5] (at 50.0 µM), 38.4%; in test [6] (setting [7]) it was -11%; in test [6] (setting [8]), 64%; in test [6] (at 50.0 µM) it was 58.8%.

Turning to `O=[N+]([O-])c1cccc(N=Cc2ccc(N(CCCl)CCCl)cc2)c1`, the growth inhibition in test [1] (setting [7]) is 4%; in test [1] (setting [8]), 53%; in test [1] (at 50.0 µM) it was 66%; in test [2] (setting [7]) it was 2%; in test [2] (setting [8]), 64%; in test [2] (at 50.0 µM) it was 21.9%. Besides, the growth inhibition in test [3] (setting [7]) is 3%; in test [3] (setting [8]) it was 63%; in test [3] (at 50.0 µM), 44.4%; in test [4] (setting [7]), 2%; in test [4] (setting [8]), 54%; in test [4] (at 50.0 µM), 26.1%. Besides, the growth inhibition is 3% in test [5] (setting [7]); 74% (active) in test [5] (setting [8]); 8% in test [5] (at 50.0 µM); 7% in test [6] (setting [7]); 74% (active) in test [6] (setting [8]); 60% in test [6] (at 50.0 µM).

`C=C(C)C(=O)OC1CCC2(C)C(CCC3C2CCC2(C)C(c4ccc(=O)oc4)CC4OC432)C1` (stereo unspecified): the growth inhibition in test [1] (setting [7]) is 7%; in test [1] (setting [8]) it was 67%; in test [1] (at 50.0 µM), 71.9% (active); in test [2] (setting [7]), 7%; in test [2] (setting [8]), 48%; in test [2] (at 50.0 µM) it was 66.7%. Moreover, the growth inhibition in test [3] (setting [7]) was -10%; in test [3] (setting [8]) it was 57%; in test [3] (at 50.0 µM), 63.8%; in test [4] (setting [7]), 26%; in test [4] (setting [8]), 64%; in test [4] (at 50.0 µM) it was 60.2%. For the same compound, the growth inhibition in test [5] (setting [7]) is 16%; in test [5] (setting [8]), 80% (active); in test [5] (at 50.0 µM), 71.3% (active); in test [6] (setting [7]) it was 21%; in test [6] (setting [8]) it was 73% (active); in test [6] (at 50.0 µM), 63.9%.

In the case of `CC(C)COP(=O)(OCC(C)C)C(=O)Nc1ccc(Cl)cc1`, the growth inhibition in test [1] (setting [7]) was -1%; in test [1] (setting [8]) it was 80% (active); in test [1] (at 50.0 µM) it was 57.1%; in test [2] (setting [7]), -19%; in test [2] (setting [8]) it was 44%; in test [2] (at 50.0 µM), 15.2%. Moreover, the growth inhibition in test [3] (setting [7]) was 11%; in test [3] (setting [8]), 89% (active); in test [3] (at 50.0 µM), 24.9%; in test [4] (setting [7]), 9%; in test [4] (setting [8]), 49%; in test [4] (at 50.0 µM), 22.6%. For the same compound, the growth inhibition is -2% in test [5] (setting [7]); 58% in test [5] (setting [8]); 25.1% in test [5] (at 50.0 µM); 2% in test [6] (setting [7]); 79% (active) in test [6] (setting [8]); 33.6% in test [6] (at 50.0 µM).
